Unmarked numbers belong to inactive results.
System: Caenorhabditis elegans L1 (N2)
Assay: survival and reproduction score of C. elegans L1 (0: 0-10 living worms, 1: 11-20, 2: 21-50, 3: >50, 4: overgrown) (score 0-4); higher = more worms, less nematicidal, active = 1 or less; extreme values may be limits of the assay
Conditions: 60 µM; 6 days; temperature: 20 °C
How it was run: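 Worm survival and reproduction were recorded as an ordinal score of living worms per well, read under a dissection microscope. Each 96-well well held about 20 synchronized C. elegans N2 L1s with E. coli HB101 in liquid NGM and compound at 60 µM final (0.6% v/v DMSO), sealed and shaken at 200 rpm, 20 °C, for 6 days. Scores ranged from 0 (0–10 worms) to 4 (overgrown, starved) and were the mean of two biological replicates.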

| SMILES | survival and reproduction score |
| --- | --- |
| Cc1ccoc1-c1nnc(-c2ccco2)o1 | 3.5 |
| Cc1cccc(C)c1NC(=O)CSc1nnc(-c2ccncc2)o1 | 4 |
| Cc1ccc(C)c(-c2nc(-c3cccnc3)no2)c1 | 0 (active) |
| CC(Oc1ccc(Br)cc1)c1nc(-c2ccncc2)no1 (stereo unspecified) | 0 (active) |
| Cc1cc(C)c(C)c(OCc2nc(-c3cccnc3)no2)c1 | 4 |
| COc1ccc(-c2noc(C34CC5CC(CC(C5)C3)C4)n2)cc1 | 4 |
| CCNC(=O)c1ccccc1-c1nc(-c2ccc(F)cc2)no1 | 2 |
| CC(C)(C)c1ccc(-c2noc(COc3ccccc3)n2)cc1 | 4 |
| Cc1ccc(NC(=O)CSc2nnc(-c3ccc(C(C)(C)C)cc3)o2)c(C)c1 | 2 |
| Cn1c(SCc2nnc(-c3ccccc3)o2)nnc1-c1ccco1 | 4 |
| CCOc1ccc(NC(=O)CSc2nnc(-c3ccncc3)o2)cc1 | 4 |
| CCCc1ccc(-c2nc(-c3ccc(F)cc3)no2)cc1 | 1.5 |
| Cc1cc(NC(=O)CSc2nnc(-c3ccc(Cl)cc3Cl)o2)no1 | 4 |
| COc1ccc(-c2nnc(SCC(=O)Nc3ccc(Cl)cc3Cl)o2)cc1 | 2 |
| Cc1cc(C)nc(SCc2nc(-c3ccccc3)no2)n1 | 4 |
| Cc1c(C)n(C(=O)CSc2nnc(-c3ccccc3)o2)c2ccccc12 | 4 |
| CC(C)(C)NC(=O)c1ccccc1-c1nc(-c2ccccc2)no1 | 4 |
| Cc1ccccc1OCc1nc(-c2ccc(NC(=O)c3ccc(Br)o3)cc2)no1 | 4 |
| Cc1ccc(-c2nc(C3CCCCC3)no2)cc1 | 0 (active) |

| SMILES | survival and reproduction score |
| --- | --- |
| c1ccc(-c2noc(-c3cccs3)n2)cc1 [tioxazafen] | 0 (active) |
| Cc1cccc(NC(=O)CSc2nnc(-c3ccncc3)o2)c1C | 4 |
| C=C(C)COc1ccc(-c2nc(-c3cccnc3)no2)cc1 | 3 |
| CC(C)Oc1ccc(-c2nc(-c3ccccc3)no2)cc1 | 0 (active) |
| Clc1ccc(-c2nc(-c3ccncc3)no2)cc1Cl | 4 |
| COc1cccc(NC(=O)c2ccccc2-c2nc(-c3ccc(F)cc3)no2)c1 | 4 |
| c1ccc(-c2nnc(SCc3nc4ccccc4[nH]3)o2)cc1 | 4 |
| Brc1ccc(-c2noc(-c3ccco3)n2)o1 | 4 |
| COc1ccc(-c2noc(-c3ccc(C)c(C)c3)n2)cc1 | 2 |
| COc1ccc(Cl)cc1-c1noc(COc2ccc(Cl)cc2)n1 | 4 |
| c1ccc(-c2nc(C3CCCCC3)no2)cc1 | 0 (active) |
| COc1cccc(-c2nnc(SCC(=O)Nc3cccc(C(F)(F)F)c3)o2)c1 | 4 |
| Cc1ccc(C)c(-c2nc(-c3ccc(Cl)cc3)no2)c1 | 4 |
| Clc1ccc(-c2noc(-c3ccccc3Br)n2)cc1 | 3 |
| COc1ccc(-c2noc(COc3ccc(C4CCCCC4)cc3)n2)cc1 | 4 |
| COc1cccc(-c2nc(-c3ccc(F)cc3)no2)c1 | 4 |
| Cc1ccc(-c2nnc(SCC(=O)Nc3c(C)cc(C)cc3C)o2)cc1 | 4 |
| O=C(CSc1nnc(-c2ccco2)o1)Nc1cccc2ccccc12 | 4 |
| COc1ccc(-c2nc(-c3ccc(C(F)(F)F)cc3)no2)cc1 | 4 |

| SMILES | survival and reproduction score |
| --- | --- |
| Cc1ccc(-c2nnc(SCc3ccccc3Cl)o2)cc1 | 4 |
| O=C(CSc1nnc(-c2cccc(Cl)c2)o1)NC1CCCCC1 | 4 |
| Clc1ccc(-c2noc(-c3ccccc3Cl)n2)cc1 | 3 |
| COc1nc(-c2ccccc2)ccc1-c1noc(-c2ccccc2Cl)n1 | 4 |
| O=C(CSc1nnc(-c2ccccc2)o1)Nc1ccccc1F | 4 |
| CCCOc1ccc(-c2ccc(-c3nc(-c4cccnc4)no3)cc2)cc1 | 4 |
| Cc1cccc(-c2nnc(SCC(=O)Nc3ccccc3F)o2)c1 | 4 |
| Cc1cccc(OCc2nc(-c3ccncc3)no2)c1C | 4 |
| Cc1ccc(-c2nnc(SCC(=O)NCc3ccccc3)o2)cc1 | 4 |
| Clc1cc(Br)ccc1OCc1nc(-c2ccccn2)no1 | 4 |
| O=C(NCc1cccnc1)c1ccccc1-c1nc(-c2ccccc2Cl)no1 | 4 |
| O=C(CSc1nnc(-c2ccco2)o1)c1ccccc1 | 4 |
| COc1ccc(-c2noc(COc3ccc(Cl)cc3)n2)cc1 | 4 |
| O=C(CSc1nnc(-c2ccco2)o1)NC1CCCCC1 | 4 |
| Cc1ccc(OCc2nc(-c3ccccc3)no2)c(Br)c1 | 4 |
| O=C(CSc1nnc(-c2cccnc2)o1)c1ccc(Br)cc1 | 4 |
| O=C(c1ccccc1-c1nc(-c2ccccc2Cl)no1)N1CCCC1 | 4 |
| Clc1ccc(-c2noc(COc3ccccc3Cl)n2)cc1 | 4 |
